From PubChem BioAssay (NCI)
About 83,000 compounds went through this panel and 20% of them were active in at least one assay; those are over-represented in the sample as a whole.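 Single-dose data. Exposure time 48 hours. Values below 10 considered active.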 Values without a mark were called inactive. The source made the active and inactive calls.

The molecules below were run on OVCAR-5 ovarian (assay: NCI-60 one-dose screen, 48 h (100 = growth as untreated, 0 = no growth, -100 = all killed)). Details: 10 µM.
Description: Growth inhibition of the OVCAR-5 human tumor cell line is measured as a screen for anti-cancer activity. Cells are grown in 96 well plates and exposed to the test compound for 48 hours. Compounds are tested at a single concentration, which is 10^-5 M for most compounds. The reported endpoint is percent growth (GI% or GIPRCNT), where numbers from 0 - 100% represent growth inhibition, and numbers from -100% - 0 represent cell death. For example, a value of 40 represents 60% growth inhibition. A value of 0 means no net growth occurred over the course of the experiment. A value of -40 indicates 40% of cells at the beginning of the experiment died by the end of the experiment. A value of -100 means all cells are dead at the end of the experiment.
NCI-60 Human Tumor Cell Lines Screen was performed using the standard one-dose NCI protocol, which is described in more detail at https://dtp.cancer.gov/discovery_development/nci-60/default.htm.
Compounds with GIPRCNT values below 10 were considered active. Activity score was based on GIPRCNT using the following formula: […]
Score is 0 for GIPRCNT values of 100 or above, 50 for GIPRCNT values of 0, and 100 for GIPRCNT values of -100.

**Q.** `CCC[Se]C(=O)c1ccc(C(=O)[Se]CCC)s1` was tested. Which growth did it give?
**A.** -35.6% (active)

**Q.** `CC[C@]12C=CCN3CC[C@@]4(c5ccc(OC)cc5N(C)[C@H]4[C@@](O)(C(=O)OC)[C@@H]1OC(=O)CCCC[P+](c1ccc(OC)cc1)(c1ccc(OC)cc1)c1ccc(OC)cc1)[C@@H]32` was tested. Which growth did it give?
**A.** -98.6% (active)

**Q.** How did the growth turn out when `O=C([Se]C1C=CCCC1)c1ccc(C(=O)[Se]C2C=CCCC2)s1` (stereo not given) was run?
**A.** -89.2% (active)

**Q.** Which growth does the source give for `O=C(/C=C/c1ccccc1)c1nc2ccccc2n1Cc1ccc(Br)cc1` here?
**A.** -62.3% (active)

**Q.** For `O=C(/C=C/c1ccccc1Cl)c1nc2ccccc2n1Cc1ccc(F)cc1`, which growth is on record?
**A.** -66.3% (active)

**Q.** For `CC(=O)Oc1ccccc1C(=O)[Se]C(=NC(C)C)NC(C)C`, which growth is on record?
**A.** -66.5% (active)

**Q.** Which growth does the source give for `C[C@H]1[C@H](OC(=O)CCC(=O)N(CCCc2cn(-c3ccc(CN4CCOCC4)cc3)nn2)CCNc2ccnc3cc(Cl)ccc23)O[C@@H]2OC3(C)CC[C@H]4[C@H](C)CC[C@@H]1[C@@]24OO3` here?
**A.** 42.1%

**Q.** `O=C(/C=C/c1ccc(Cl)cc1)c1nc2ccccc2n1Cc1ccc(Br)cc1` was tested. Which growth did it give?
**A.** 89.9%

**Q.** How did the growth turn out when `CC12OOC(C)(OO1)C2CCC(=O)NCCNc1ccnc2cc(Cl)ccc12` (stereo not given) was run?
**A.** 102%

**Q.** With `C=CC[Se]C(=O)c1ccc(C(=O)[Se]CC=C)s1` as the molecule, how does the growth read?
**A.** -61.8% (active)

**Q.** How did the growth turn out when `C=CC[Se]C(=O)c1cncc(C(=O)[Se]CC=C)c1` was run?
**A.** -86.6% (active)

**Q.** With `CC1=C2C(=C[C@@](C)(COP(=O)(Oc3ccccc3)Oc3ccccc3)[C@@H]2O)C(=O)[C@@](C)(O)C12CC2` as the molecule, how does the growth read?
**A.** -64.5% (active)

**Q.** `C#CC[Se]C(=O)c1ccc(C(=O)[Se]CC#C)s1` was tested. Which growth did it give?
**A.** 81.3%

**Q.** How did the growth turn out when `CC(C)N=C([Se])NC(=O)c1cccs1` was run?
**A.** -22.6% (active)

**Q.** Which growth does the source give for `C[C@H]1[C@H](OC(=O)CCC(=O)N(CCCc2cn(-c3ccc(C#N)cc3)nn2)CCNc2ccnc3cc(Cl)ccc23)O[C@@H]2OC3(C)CC[C@H]4[C@H](C)CC[C@@H]1[C@@]24OO3` here?
**A.** 54.5%

**Q.** Which growth does the source give for `O=C(/C=C/c1ccco1)c1nc2ccccc2n1Cc1ccc(F)cc1` here?
**A.** 89.4%

**Q.** Which growth does the source give for `O=C(/C=C/c1ccc(F)cc1)c1nc2ccccc2n1Cc1ccc(Br)cc1` here?
**A.** -55.1% (active)

**Q.** For `CC1=C(CCC=O)C2=C(C)C3(CC3)[C@@](C)(O)C(=O)C2=C1`, which growth is on record?
**A.** -95.8% (active)

**Q.** With `CC1=C(COCCOC(=O)c2ccc(S(=O)(=O)F)cc2)C2=C(C)C3(CC3)[C@@](C)(O)C(=O)C2=C1` as the molecule, how does the growth read?
**A.** -43.7% (active)

**Q.** For `COc1cc(OC)c(/C=C/C(=O)c2nc3ccccc3n2Cc2ccc(F)cc2)c(OC)c1`, which growth is on record?
**A.** 112%

**Q.** `CCOP(=O)(CC(F)(F)C(F)(F)F)OCC` was tested. Which growth did it give?
**A.** 50.7%

**Q.** With `CCOC(=O)C1=C(Nc2ccccc2)C(=O)OC12C(=O)Nc1ccccc12` (stereo not given) as the molecule, how does the growth read?
**A.** 103%

**Q.** Which growth does the source give for `CC(=O)Oc1ccccc1C(=O)NC([Se])=NC1CCCCC1` here?
**A.** -30.3% (active)

**Q.** For `O=C(/C=C/c1cccc(Br)c1)c1nc2ccccc2n1Cc1ccc(Br)cc1`, which growth is on record?
**A.** -50.4% (active)

**Q.** For `Cc1ccc2[nH]c(=S)n(-c3ccc(F)cc3)c(=O)c2c1`, which growth is on record?
**A.** 106%

**Q.** `O=C(/C=C/c1cccc(Br)c1)c1nc2ccccc2n1Cc1ccc(F)cc1` was tested. Which growth did it give?
**A.** 53.7%

**Q.** With `O=C(/C=C/c1ccc(Cl)cc1Cl)c1nc2ccccc2n1Cc1ccc(F)cc1` as the molecule, how does the growth read?
**A.** 67.3%

**Q.** `C[C@H]1[C@H](OC(=O)CCC(=O)N(CCCc2cn(-c3ccc([N+](=O)[O-])cc3)nn2)CCNc2ccnc3cc(Cl)ccc23)O[C@@H]2OC3(C)CC[C@H]4[C@H](C)CC[C@@H]1[C@@]24OO3` was tested. Which growth did it give?
**A.** 54.3%

**Q.** For `N#C[Se]CC(=O)Nc1cccc(C(F)(F)F)c1`, which growth is on record?
**A.** -36.7% (active)

**Q.** With `O=C(NC([Se])=NC1CCCCC1)c1ccccc1` as the molecule, how does the growth read?
**A.** 62.2%

**Q.** How did the growth turn out when `C[C@H]1[C@@H](Oc2ccc(-c3cn(-c4ccnc5cc(Cl)ccc45)nn3)cc2)O[C@@H]2OC3(C)CC[C@H]4[C@H](C)CC[C@@H]1[C@@]24OO3` was run?
**A.** 19.2%

**Q.** How did the growth turn out when `CC[C@]12C=CCN3CC[C@@]4(c5ccc(OC)cc5N(C)[C@H]4[C@@](O)(C(=O)OC)[C@@H]1OC(=O)CCCC[P+](C1CCCCC1)(C1CCCCC1)C1CCCCC1)[C@@H]32` was run?
**A.** 5.84% (active)

**Q.** Which growth does the source give for `C=CCN=C([Se])NC(=O)c1ccc2c(c1)OCO2` here?
**A.** 117%

**Q.** `CC12OOC(C)(OO1)C2CCC(=O)NCCCNc1ccnc2cc(Cl)ccc12` (stereo not given) was tested. Which growth did it give?
**A.** 84.4%

**Q.** `O=C(/C=C/c1ccccc1)c1nc2ccccc2n1Cc1ccc(F)cc1` was tested. Which growth did it give?
**A.** -15.1% (active)

**Q.** With `CC[C@]12C=CCN3CC[C@@]4(c5ccc(OC)cc5N(C)[C@H]4[C@@](O)(C(=O)OC)[C@@H]1OC(=O)CCC[P+](c1ccc(C)cc1)(c1ccc(C)cc1)c1ccc(C)cc1)[C@@H]32` as the molecule, how does the growth read?
**A.** -95.9% (active)

**Q.** How did the growth turn out when `C[C@H]1[C@H](OC(=O)CCC(=O)Nc2cnccn2)O[C@@H]2OC3(C)CC[C@H]4[C@H](C)CC[C@@H]1[C@@]24OO3` was run?
**A.** 35.2%

**Q.** With `CC(=C\C(=O)Oc1ccc2c3c1OC1C(O)CCC4(O)C(C2)N(CC2CCC2)CCC314)/C=C1\CCCc2ccccc21` (stereo not given) as the molecule, how does the growth read?
**A.** 72.1%

**Q.** `O=C(/C=C/c1ccco1)c1nc2ccccc2n1Cc1ccc(Br)cc1` was tested. Which growth did it give?
**A.** 57%

**Q.** With `CC12OOC(C)(OO1)C2CCC(=O)OCCNc1ccnc2cc(Cl)ccc12` (stereo not given) as the molecule, how does the growth read?
**A.** 94.7%
